Data taken from PubChem BioAssay (Tox21).
Inconclusive results are not listed. Activity calls are given as the source filed them. Unless noted, the call rests on the fitted dose curve.

Columns and labels:
[1] = Nuclear factor erythroid 2-related factor 2/antioxidant responsive element (Nrf2/ARE) small molecule agonists: qHTS cell viability counter screen in human keratinocytes (AID 1919968; active means well fitted curve in the direction sought with a large enough effect in the repeat runs; an effect the other way counts as inactive or inconclusive; further: nearly all actives have a fitted effect of over 55% in size; further: potency means the concentration at half of the fitted maximal effect)
How it was run: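 Seed 1,500 KeratinoSens cells per well, then incubate 5 h at 37 C/5% CO2. Add compounds in DMSO and incubate 23 h. Add CellTiter-Fluor, wait 1 h and read fluorescence.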

[2] = Nuclear factor erythroid 2-related factor 2/antioxidant responsive element (Nrf2/ARE) small molecule agonists: luciferase reporter gene qHTS assay in human keratinocytes (AID 1919969); further: nearly all actives have a fitted effect of over 35% in size; further: potency means the concentration at half of the fitted maximal effect
[3] = molecular target: Gonadotropin-releasing hormone receptor (Homo sapiens) (UniProt P30968); assay: Human gonadotropin-releasing hormone receptor (GnRHR) small molecule agonists, calcium flux assay in GnRHR-HEK293 cells (AID 1920063); further: nearly all actives have a fitted effect of over 35% in size
How it was run: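 Cells: HEK293 stably expressing human GnRHR. Steps: overnight (18 h) culture, 1 h calcium dye loading at 37 C, compound addition, kinetic fluorescence read at 480/540 nm. Each compound tested at 15 concentrations in triplicate.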

[4] = molecular target: KiSS-1 receptor (Homo sapiens) (UniProt Q969F8); assay: Human kisspeptin (KISS1R) small molecule agonists, calcium flux assay in KISS1R-HEK293 cells (AID 1920064; active means well fitted curve in the direction sought with a large enough effect in the repeat runs; an effect the other way counts as inactive or inconclusive)
How it was run: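 Cells plated and incubated 18 h; dye added, 1 h at 37 C; compounds in DMSO pinned in; signal read at 480/540 nm every second for 3 min. Each compound tested at 15 concentrations in triplicate.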

[5] = G protein-coupled receptor (GPCR) small molecule agonists, calcium flux assay: HEK293 wild type cell line counter screen (AID 1920065)
How it was run: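 Counter-screen of the Tox21 10K library for non-specific calcium release: dye-loaded cells received compounds in DMSO and were monitored by kinetic fluorescence (480/540 nm, 3 min). Fifteen concentrations, run in triplicate.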

[6] = p53 small molecule agonists, cell-based qHTS assay with rat liver microsomes (AID 1963578)
How it was run: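 With rat liver microsomes and NADPH present (0.5 mg/mL final each), p53RE-bla cells are treated with compound for 16 h at 37 C. LiveBLAzer detection mixture is then applied for 2 h at room temperature in the dark.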

[7] = p53 small molecule agonists, cell-based qHTS assay with human liver microsomes: qHTS cell viability counter screen (AID 1963579); further: nearly all actives have a fitted effect of over 45% in size
How it was run: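 In this multiplexed counter screen, the reporter plates were subsequently treated with CellTiter-Glo so that cell viability, reflected by luminescence, could be recorded for p53RE-bla cells dosed 16 h with compounds under microsomal activation (HLM and NADPH).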

[8] = p53 small molecule agonists, cell-based qHTS assay: qHTS cell viability counter screen (AID 1963581); further: nearly all actives have a fitted effect of over 45% in size
How it was run: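 Cells: HCT-116 with p53 response element-driven beta-lactamase. Treatment: 16 h, 37 C, compounds in DMSO. Read: CellTiter-Glo luminescence after 30 min RT.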

[9] = p53 small molecule agonists, cell-based qHTS assay (AID 1963582; active means well fitted activation curve with a large enough effect in the signal ratio in the repeat runs, not every such curve was filed as active; the % refers to the signal ratio)
How it was run: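 Quantitative HTS in p53RE-bla cells: after a 5 h settling period, compounds delivered in DMSO were left on cells for 16 h at 37 C, and reporter induction was measured as fluorescence following 2 h substrate loading.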

[10] = molecular target: 5-hydroxytryptamine receptor 2A (Homo sapiens) (UniProt P28223); assay: 5-hydroxytryptamine receptor 2A (HTR2A) small molecule agonists, cell-based qHTS assay (AID 1963587); further: nearly all actives have a fitted effect of over 30% in size
How it was run: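 CHO cells stably expressing human HTR2A, plated 18 h, loaded with calcium dye 1 h at 37 C. Agonist mode: compounds added and intracellular calcium fluorescence recorded kinetically for 2 min at 1 sec intervals.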

[11] = molecular target: Muscarinic acetylcholine receptor M1 (Homo sapiens) (UniProt P11229); assay: Cholinergic receptor muscarinic 1 (CHRM1) small molecule antagonists, cell-based qHTS assay (AID 1963588); further: nearly all actives have a fitted effect of over 40% in size
How it was run: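 CHRM1-CHO calcium-flux assay, antagonist mode. Cells were seeded 18 h, dye-loaded 1 h at 37 C and given compound for 5 min at RT, then acetylcholine was added at 50nM. FDSS fluorescence was read 3 min; 15 concentrations, three runs.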

[12] = molecular target: Muscarinic acetylcholine receptor M1 (Homo sapiens) (UniProt P11229); assay: Cholinergic receptor muscarinic 1 (CHRM1) small molecule agonists, cell-based qHTS assay (AID 1963589); further: nearly all actives have a fitted effect of over 35% in size
How it was run: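 Agonist-mode qHTS in CHO cells stably carrying human muscarinic M1. Intracellular calcium is tracked by fluorescence every second after compound transfer; each compound runs at 15 concentrations in three independent runs.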

[13] = cAMP Responsive Elements (CRE) small molecule agonists, cell-based qHTS assay (AID 1963590)
How it was run: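 Agonist mode qHTS in CRE-bla HEK 293T cells: compounds dosed from DMSO for 3 h at 37 C/5% CO2, followed by LiveBLAzer B/G FRET substrate for 2 h at room temperature.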

[14] = cAMP Responsive Elements (CRE) small molecule antagonists, cell-based qHTS assay (AID 1963591; active means well fitted inhibition curve with a large enough effect in the signal ratio in the repeat runs, not every such curve was filed as active; the % refers to the signal ratio)
How it was run: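 Antagonist mode: test compounds are co-incubated with the adenylyl cyclase activator NKH477 (0.25 uM final) on CRE-bla HEK293T cells for 3 h at 37 °C, followed by LiveBLAzer substrate loading.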

[15] = molecular target: Beta-2 adrenergic receptor (Homo sapiens) (UniProt P07550); assay: Adrenergic beta2 receptor (ADRB2) small molecule antagonists, cell-based qHTS assay (AID 1963592); further: series mostly up to about 92 µM; nearly all actives have a fitted effect of over 50% in size
How it was run: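 Cells (CHO, stable ADRB2 overexpression) incubated 18-20hr at 37C; compounds added from DMSO; agonist mix (1nM isoproterenol, 100uM IBMX, 25uM Ro-20-1724) added; 0.5hr RT; d2-cAMP and anti-cAMP-cryptate added; 1hr RT; 665/615 nm read.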

[16] = molecular target: D(2) dopamine receptor (Homo sapiens) (UniProt P14416); assay: Dopamine D2 receptor (DRD2) small molecule agonists, cell-based qHTS assay (AID 1963594); further: nearly all actives have a fitted effect of over 35% in size
How it was run: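 HEK293 cells stably expressing human DRD2, pre-treated with PDE inhibitor Ro20-1724 (0.1 mM final) and compound 10 min at room temperature, then stimulated with NKH477 (200nM […]) for 30 min. cAMP read by HTRF (665/620 nm).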

[17] = molecular target: D(2) dopamine receptor (Homo sapiens) (UniProt P14416); assay: Dopamine D2 receptor (DRD2) small molecule antagonists, cell-based qHTS assay (AID 1963595; active means well fitted inhibition curve with a large enough effect in the signal ratio in the repeat runs, with a control signal flat; the % refers to the signal ratio)
How it was run: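 Antagonist mode in DRD2-HEK293 cells: after compound addition with 0.1 mM Ro20-1724, cells received quinpirole (12 nM) and NKH477 (200 nM) for 30 min at room temperature; HTRF cAMP read after 1 h detection.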

[18] = p53 small molecule agonists, cell-based qHTS assay with rat liver microsomes: qHTS cell viability counter screen (AID 1963580); further: nearly all actives have a fitted effect of over 45% in size
How it was run: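 p53RE-bla HCT-116 cells were exposed 16 h at 37 C to compounds with rat liver microsomes (0.5 mg/mL) and NADPH (0.5 mg/mL). Viability was measured in the same wells as ATP content by CellTiter-Glo luminescence.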

[19] = molecular target: 5-hydroxytryptamine receptor 2A (Homo sapiens) (UniProt P28223); assay: 5-hydroxytryptamine receptor 2A (HTR2A) small molecule antagonists, cell-based qHTS assay (AID 1963586); further: nearly all actives have a fitted effect of over 45% in size
How it was run: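 Antagonist-mode intracellular calcium assay: DOI (4 nM) added after 5 min compound pre-incubation at room temperature to dye-loaded HTR2A-CHO cells. Fluorescence followed for 3 min, sampled every second.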

[20] = p53 small molecule agonists, cell-based qHTS assay with human liver microsomes (AID 1963577);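 further: p53 response element beta-lactamase reporter cells with liver microsomes plus NADPH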
How it was run: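 16 h, 37 C exposure of p53RE-bla cells to compounds with human liver microsomes and NADPH (0.5 mg/mL final each); detection via LiveBLAzer mixture, 2 h dark at room temperature.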
On the % scale 0 is the no-effect control and ±100 the full control effect.

Chain of KiSS-1 receptor (Homo sapiens) (Q969F8 whole entry, looked up): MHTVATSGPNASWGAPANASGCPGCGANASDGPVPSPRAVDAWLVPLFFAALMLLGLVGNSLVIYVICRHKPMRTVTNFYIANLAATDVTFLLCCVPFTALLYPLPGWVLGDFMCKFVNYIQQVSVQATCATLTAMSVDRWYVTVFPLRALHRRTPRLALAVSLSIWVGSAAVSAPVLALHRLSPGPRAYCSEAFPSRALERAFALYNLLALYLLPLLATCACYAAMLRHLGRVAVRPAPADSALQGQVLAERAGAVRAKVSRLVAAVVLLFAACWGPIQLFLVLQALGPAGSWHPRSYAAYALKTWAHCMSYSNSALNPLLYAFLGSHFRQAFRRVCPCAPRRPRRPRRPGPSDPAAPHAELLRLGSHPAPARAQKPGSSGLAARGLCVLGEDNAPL
Chain of 5-hydroxytryptamine receptor 2A (Homo sapiens) (P28223 whole entry, looked up): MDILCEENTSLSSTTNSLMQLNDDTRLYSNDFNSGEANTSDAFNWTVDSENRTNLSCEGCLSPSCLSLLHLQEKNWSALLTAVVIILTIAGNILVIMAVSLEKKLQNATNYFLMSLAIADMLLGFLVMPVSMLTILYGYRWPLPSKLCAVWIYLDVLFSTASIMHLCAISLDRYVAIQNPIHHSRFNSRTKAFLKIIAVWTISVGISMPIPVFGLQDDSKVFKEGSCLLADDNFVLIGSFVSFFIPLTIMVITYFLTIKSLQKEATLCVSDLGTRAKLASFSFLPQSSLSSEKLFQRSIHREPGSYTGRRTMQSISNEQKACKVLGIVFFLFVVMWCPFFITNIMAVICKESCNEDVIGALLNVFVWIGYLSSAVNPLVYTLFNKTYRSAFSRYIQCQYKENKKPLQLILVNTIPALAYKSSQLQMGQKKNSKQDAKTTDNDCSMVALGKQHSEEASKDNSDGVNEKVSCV
Chain of D(2) dopamine receptor (Homo sapiens) (P14416 whole entry, looked up): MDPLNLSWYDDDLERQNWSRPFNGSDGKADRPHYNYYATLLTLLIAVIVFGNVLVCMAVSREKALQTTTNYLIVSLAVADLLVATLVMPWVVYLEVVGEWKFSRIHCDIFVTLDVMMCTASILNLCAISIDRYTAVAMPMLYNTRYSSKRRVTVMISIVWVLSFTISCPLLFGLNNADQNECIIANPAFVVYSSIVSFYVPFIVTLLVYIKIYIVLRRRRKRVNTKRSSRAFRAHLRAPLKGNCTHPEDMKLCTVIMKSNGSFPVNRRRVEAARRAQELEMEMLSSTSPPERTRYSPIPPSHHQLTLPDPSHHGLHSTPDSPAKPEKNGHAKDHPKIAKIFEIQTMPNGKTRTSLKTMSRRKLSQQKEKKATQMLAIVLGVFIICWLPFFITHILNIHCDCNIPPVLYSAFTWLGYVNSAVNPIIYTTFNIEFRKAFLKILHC
Chain of Muscarinic acetylcholine receptor M1 (Homo sapiens) (P11229 whole entry, looked up): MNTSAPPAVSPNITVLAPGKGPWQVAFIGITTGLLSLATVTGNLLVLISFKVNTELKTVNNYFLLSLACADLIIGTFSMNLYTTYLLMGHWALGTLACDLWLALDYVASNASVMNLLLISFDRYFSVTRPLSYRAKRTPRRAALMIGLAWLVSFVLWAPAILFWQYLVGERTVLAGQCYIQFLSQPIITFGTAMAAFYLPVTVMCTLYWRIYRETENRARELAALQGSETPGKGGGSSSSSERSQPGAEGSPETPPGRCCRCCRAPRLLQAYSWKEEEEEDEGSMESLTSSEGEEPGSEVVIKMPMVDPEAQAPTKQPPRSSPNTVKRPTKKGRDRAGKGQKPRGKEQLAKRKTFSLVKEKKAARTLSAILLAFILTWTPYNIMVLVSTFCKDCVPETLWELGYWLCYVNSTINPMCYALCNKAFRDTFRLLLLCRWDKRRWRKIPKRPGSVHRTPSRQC
Chain of Gonadotropin-releasing hormone receptor (Homo sapiens) (P30968 whole entry, looked up): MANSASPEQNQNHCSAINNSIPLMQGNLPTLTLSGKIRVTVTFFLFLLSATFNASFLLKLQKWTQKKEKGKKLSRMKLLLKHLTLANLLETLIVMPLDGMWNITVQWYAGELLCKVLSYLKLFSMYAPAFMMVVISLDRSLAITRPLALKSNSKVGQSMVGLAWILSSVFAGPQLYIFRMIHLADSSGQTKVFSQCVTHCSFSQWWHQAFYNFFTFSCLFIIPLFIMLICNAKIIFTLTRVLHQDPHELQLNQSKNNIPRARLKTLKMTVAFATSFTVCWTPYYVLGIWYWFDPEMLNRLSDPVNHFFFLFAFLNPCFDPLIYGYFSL
Chain of Beta-2 adrenergic receptor (Homo sapiens) (P07550 whole entry, looked up): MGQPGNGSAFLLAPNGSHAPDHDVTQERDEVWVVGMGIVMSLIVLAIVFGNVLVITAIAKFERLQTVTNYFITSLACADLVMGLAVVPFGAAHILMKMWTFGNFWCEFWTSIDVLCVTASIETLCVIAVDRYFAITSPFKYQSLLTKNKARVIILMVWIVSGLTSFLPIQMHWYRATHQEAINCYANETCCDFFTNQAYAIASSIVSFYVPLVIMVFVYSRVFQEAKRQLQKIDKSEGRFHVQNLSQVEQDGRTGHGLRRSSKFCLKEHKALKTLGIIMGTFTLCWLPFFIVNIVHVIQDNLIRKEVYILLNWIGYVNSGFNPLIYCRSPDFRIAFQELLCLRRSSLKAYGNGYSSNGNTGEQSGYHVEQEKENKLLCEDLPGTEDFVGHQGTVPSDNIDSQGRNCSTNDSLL

c1ccc(COCc2ccccc2)cc1
inactive: Potency [1] | Potency [2] | Potency [3] | outcome [4] | outcome [5] | Potency [6] | Potency [7] | Potency [8] | Potency [9] | Potency [10] | Potency [11] | Potency [12] | Potency [13] | Potency [14] | Potency [15] | Potency [16] | Potency [17]

COc1ncnc(NS(=O)(=O)c2ccc(N)cc2)c1OC
inactive: Potency [1] | Potency [2] | Potency [3] | outcome [4] | outcome [5] | Potency [6] | Potency [7] | Potency [18] | Potency [9] | Potency [13] | Potency [15] | Potency [16] | Potency [17]

CCc1ccc(C(=O)C(C)CN2CCCCC2)cc1 (centres undefined)
inactive: Potency [1] | Potency [2] | Potency [3] | outcome [4] | outcome [5] | Potency [6] | Potency [7] | Potency [8] | Potency [9] | Potency [13] | Potency [15] | Potency [16]

CCCCCCCCOC(C)=O
inactive: Potency [1] | Potency [2] | Potency [3] | outcome [4] | outcome [5] | Potency [6] | Potency [7] | Potency [8] | Potency [9] | Potency [10] | Potency [11] | Potency [12] | Potency [14] | Potency [15] | Potency [16] | Potency [17]

O=S(=O)(O)c1ccc(N=Nc2c(O)ccc3ccccc23)cc1
active: Potency [1] 61.1 µM
inactive: Potency [2] | Potency [3] | outcome [4] | outcome [5] | Potency [6] | Potency [7] | Potency [18] | Potency [19] | Potency [10] | Potency [11] | Potency [12] | Potency [15] | Potency [16]

COC(=O)C1CC(=O)C(C(=O)OC)CC1=O (centres undefined)
inactive: activity change, negative = cytotoxicity [1] 2.06% [at 8.39 µM] | activity, positive = activation [2] -3.71% [at 8.39 µM] | activity change [3] 0.483% [at 5.22 µM, hits give high values] | activation [4] 0.0459% [at 6.97 µM] | activation [20] -0.316% [at 5.99 µM] | activation [6] -0.919% [at 5.99 µM] | activity change, negative = cytotoxicity [7] -6.82% [at 5.99 µM] | activity change, negative = cytotoxicity [18] -4.56% [at 5.99 µM] | activity change, negative = cytotoxicity [8] -4.07% [at 5.99 µM] | activation [9] -3.72% [at 5.99 µM] | activity, negative = inhibition [19] 1.92% [at 5.62 µM] | activation [10] 7.2% [at 7.02 µM] | activity, negative = inhibition [11] 62.7% [at 5.58 µM] | activation [12] 0.037% [at 6.97 µM] | activation [13] 0.379% [at 8.39 µM] | activity change, negative = inhibition [14] -7.12% [at 8.39 µM] | activity change, negative = inhibition [15] 3.63% [at 8.39 µM] | activation [16] -0.218% [at 8.39 µM] | activity change, negative = inhibition [17] -0.133% [at 8.38 µM]

C[C@@H]1C[C@H]2[C@@H]3CCC4=CC(=O)C=C[C@]4(C)[C@@]3(F)[C@@H](O)C[C@]2(C)[C@@]1(O)C(=O)COP(=O)(O)O
inactive: Potency [1] | Potency [2] | Potency [3] | outcome [4] | Potency [20] | Potency [6] | Potency [7] | Potency [18] | Potency [8] | Potency [9] | Potency [13] | Potency [14] | Potency [15] | Potency [16] | Potency [17]

CN(C)CCN1CCOCC1
inactive: Potency [1] | Potency [2] | Potency [3] | outcome [4] | Potency [20] | Potency [6] | Potency [7] | Potency [18] | Potency [8] | Potency [9] | Potency [10] | Potency [11] | Potency [13] | Potency [15] | Potency [16] | Potency [17]

CCCc1ncc(C(=O)O)s1
inactive: Potency [1] | Potency [2] | Potency [3] | outcome [4] | Potency [20] | Potency [6] | Potency [7] | Potency [18] | Potency [8] | Potency [9] | Potency [19] | Potency [10] | Potency [11] | Potency [12] | Potency [13] | Potency [14] | Potency [16] | Potency [17]

CN(C)CCN(C)CCN(C)C
inactive: Potency [1] | Potency [2] | Potency [3] | outcome [4] | Potency [20] | Potency [6] | Potency [7] | Potency [18] | Potency [8] | Potency [9] | Potency [10] | Potency [11] | Potency [12] | Potency [13] | Potency [14] | Potency [15] | Potency [16] | Potency [17]

Nc1ccc(S(=O)(=O)Nc2ccccc2)cc1
inactive: Potency [1] | Potency [2] | Potency [3] | outcome [4] | Potency [20] | Potency [6] | Potency [7] | Potency [18] | Potency [8] | Potency [9] | Potency [10] | Potency [11] | Potency [12] | Potency [13] | Potency [14] | Potency [15] | Potency [16] | Potency [17]

Cc1cc(C)c(NC(=O)CN(CC(=O)O)CC(=O)O)c(C)c1Br
inactive: Potency [1] | Potency [2] | Potency [3] | outcome [4] | Potency [20] | Potency [6] | Potency [7] | Potency [18] | Potency [8] | Potency [9] | Potency [19] | Potency [10] | Potency [11] | Potency [12] | Potency [14] | Potency [15] | Potency [17]

O=C1c2ccccc2C(=O)C1c1nc2ccccc2c(Br)c1O
active: Potency [2] 24.3 µM
inactive: Potency [1] | Potency [3] | outcome [4] | Potency [20] | Potency [6] | Potency [7] | Potency [18] | Potency [8] | Potency [9] | Potency [19] | Potency [10] | Potency [11] | Potency [12] | Potency [15] | Potency [17]
